PubChem BioAssay (Tox21)
“And” between values parts separate entries of the source, which are not always exact repeats. Equal values may be shown once. Records with an inconclusive call do not appear. Where a call stands in place of a potency, no number is given. The source holds several records for some structures; these can differ, active in one and inactive in another. The source made the active and inactive calls. Unless noted, calls come from the whole dose curve; as a rule, active = well fitted curve in the direction sought with a large enough effect in the repeat runs; inconclusive = weak or mixed curves; inactive = no such curve, though single readings can be large; an effect the other way counts as inactive or inconclusive.

How the values were obtained:
[1] = qHTS assay for small molecule agonists of the p53 signaling pathway (AID 651631; calls by dose curve; note: nearly all actives have a fitted effect of over 15% in size; note: potency is the fitted concentration of half-maximal effect)
Method in brief: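 p53RE-bla HCT-116 cells; compounds 16 h, 37 °C; LiveBLAzer B/G FRET substrate 2 h RT; fluorescence intensity read-out, qHTS format.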

[2] = qHTS assay for small molecules that induce genotoxicity in human embryonic kidney cells expressing luciferase-tagged ATAD5 (AID 651632); note: nearly all actives have a fitted effect of over 15% in size; note: potency is the fitted concentration of half-maximal effect
Method in brief: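 ATAD5-luc HEK293T, 2,000 cells/well; cpd or DMSO pin-transferred; 16 hr, 37C/5% CO2; Amplite 30 min RT; luminescence.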

[3] = qHTS assay for small molecule agonists of the p53 signaling pathway - cell viability (AID 651633; calls by dose curve; note: nearly all actives have a fitted effect of over 30% in size; note: potency is the fitted concentration of half-maximal effect)
Method in brief: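 Viability counter-read: CellTiter-Glo luminescence (30 min, room temperature) in the same p53RE-bla plates. These plates had been exposed to compounds for 16 h at 37 C.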

[4] = qHTS assay for small molecules that induce genotoxicity in human embryonic kidney cells expressing luciferase-tagged ATAD5 - cell viability (AID 651634; calls by dose curve; note: nearly all actives have a fitted effect of over 25% in size; note: potency is the fitted concentration of half-maximal effect)
Method in brief: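 Fluorescence from CellTiter-Fluor, reporting protease activity within live cells, served as the viability read-out. HEK293T cells carrying luciferase-tagged ATAD5 had been treated with compound for 15.5 hr at 37C.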

[5] = qHTS assay for small molecule disruptors of the mitochondrial membrane potential - cell viability (AID 720634; calls by dose curve; note: nearly all actives have a fitted effect of over 20% in size; note: potency is the fitted concentration of half-maximal effect)
Method in brief: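 Cells: HepG2, 2,000/well, attached overnight. Compound 1 hr, 37 C/5% CO2. +m-MPI dye, +CellTiter-Glo 30 min RT. Readout: luminescence (ATP).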

[6] = qHTS assay for small molecule disruptors of the mitochondrial membrane potential (AID 720635); note: potency is the fitted concentration of half-maximal effect
Method in brief: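 Mitochondrial membrane potential tracked with Mito-MPS dye, red aggregates (ex 540/em 590 nm) against green monomers (ex 490/em 535 nm). Compound treatment 1 hr at 37C, dye 30 min in HepG2.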

[7] = qHTS assay to test for compound auto fluorescence at 590 nm (red) in HepG2 cells (AID 720674)
Method in brief: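 We screened compounds on adherent HepG2 cells, incubating them for an hour at 37 C in 5% CO2 before reading emission at 590 nm under 540 nm excitation; values reflect equivalence to Rose Bengal sodium fluorescence.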

[8] = qHTS assay to test for compound auto fluorescence at 535 nm (green) in HepG2 cells (AID 720675)
[9] = qHTS assay to test for compound auto fluorescence at 460 nm (blue) in HEK293 cells (AID 720678); note: potency is the fitted concentration of half-maximal effect
Method in brief: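 Triamterene serves as the blue fluorophore standard. Compound signal at 405/460 nm is read in HEK293 wells (2,000 cells, 10% dialyzed FBS) after overnight treatment at 37C.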

[10] = qHTS assay to test for compound auto fluorescence at 590 nm (red) in HEK293 cells (AID 720679)
Method in brief: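 We plated HEK293 cells in 10% dialyzed FBS medium, let them adhere for 4-5 hr, then added 23 nL compound. Overnight at 37C and 5% CO2 preceded fluorescence measurement at 540/590nm.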
Tags give direction and shape of the fitted curve or compound fluorescence and quenching.

SMILES	Potency [1]	Potency [2]	Potency [3]	Potency [4]	Potency [5]	Potency [6]	outcome [7]	outcome [8]	Potency [9]	outcome [10]
CCOC(=O)OC1=C(c2cc(C)ccc2C)C(=O)NC12CCC(OC)CC2 (configuration not stated)	68.5 µM (active)	inactive	inactive	inactive	10.9 µM (active)	21.7 µM (active)	inactive	inactive	inactive	inactive
CC(=O)OC1(c2ccccc2)CCN(CCc2ccccc2)CC1	inactive	inactive	inactive	inactive	inactive	–	inactive	inactive	inactive	inactive
CNC(C)Cc1ccc2c(c1)OCO2 (configuration not stated)	inactive	inactive	inactive	inactive	inactive	inactive	inactive	inactive	inactive	inactive
COc1cc(N)c(Cl)cc1C(=O)NC1CN2CCC1CC2 (configuration not stated)	inactive	inactive	inactive	inactive	inactive	inactive	inactive	inactive	inactive	inactive
CN(C)CCc1c[nH]c2ccc(O)cc12	inactive	inactive	inactive	inactive	inactive	inactive	inactive	inactive	inactive	inactive
CC(=O)/C=C/c1ccc2c(c1)OCO2	30.8 µM (active)	inactive	inactive	inactive	inactive	inactive	–	inactive	inactive	inactive
O=C1NCN(c2ccccc2)C12CCN(CC1COc3ccccc3O1)CC2 (configuration not stated)	inactive	inactive	inactive	inactive	inactive	inactive	inactive	inactive	inactive	inactive
c1ccc2cc3c(cc2c1)-c1cccc2cccc-3c12	1.7 µM (active)	inactive	inactive	inactive	inactive	–	inactive	inactive	3.55 µM [fluorescent] (active)	inactive
COC(=O)N(C(=O)N1CO[C@@]2(C(=O)OC)Cc3cc(Cl)ccc3C2=N1)c1ccc(OC(F)(F)F)cc1	46.9 µM (active)	inactive	inactive	inactive	3.32 µM (active)	13.2 µM (active)	inactive	inactive	inactive	inactive
FC(Cl)(Cl)Cl	inactive	inactive	inactive	inactive	inactive	–	inactive	inactive	inactive	inactive
Clc1ccc(C(c2ccccc2Cl)C(Cl)(Cl)Cl)cc1 (configuration not stated)	69 µM (active)	inactive	54.8 µM (active) and 40.2 µM (active)	inactive	–	–	inactive	inactive	inactive	inactive
CC(C)OC(=S)S	inactive	inactive	inactive	inactive	inactive	–	–	inactive	inactive	inactive
CCCN(CC)CC1COC2(CCC(C(C)(C)C)CC2)O1 (configuration not stated)	inactive	inactive	inactive	inactive	inactive	–	inactive	inactive	inactive	inactive
CC(C)(C)OO	inactive	inactive	inactive	inactive	inactive	inactive	inactive	inactive	inactive	inactive
Cc1cc(C)cc(OP(=O)(Oc2cc(C)cc(C)c2)Oc2cc(C)cc(C)c2)c1	inactive	inactive	inactive	inactive	–	49.3 µM (active)	inactive	inactive	inactive	inactive
C1CCC2CCCCC2C1 (configuration not stated)	inactive	inactive	inactive	inactive	inactive	–	–	inactive	inactive	inactive
CC(C)CC(C)N (configuration not stated)	inactive	inactive	inactive	inactive	inactive	inactive	inactive	inactive	inactive	inactive
CCOC(=O)C1(c2ccccc2)CCN(CCC(C#N)(c2ccccc2)c2ccccc2)CC1	3.76 µM (active) and 26.6 µM (active)	inactive	1.88 µM (active) and 9.44 µM (active)	inactive	–	13.3 µM (active) and 26.6 µM (active)	inactive	inactive	inactive	inactive
CCCCCCCCCBr	inactive	inactive	inactive	inactive	inactive	–	inactive	inactive	inactive	inactive
CCCN(CCC)CCc1c[nH]c2ccccc12	inactive	inactive	inactive	inactive	inactive	–	inactive	inactive	inactive	inactive

SMILES	Potency [1]	Potency [2]	Potency [3]	Potency [4]	Potency [5]	Potency [6]	outcome [7]	outcome [8]	Potency [9]	outcome [10]
ClC(Cl)=C(Cl)Cl	inactive	inactive	inactive	inactive	inactive	–	inactive	inactive	inactive	inactive
FC(F)(F)c1cccc(C2=CCN(CCc3ccc4ccccc4c3)CC2)c1	inactive	inactive	inactive	inactive	inactive	–	inactive	inactive	inactive	inactive
CC(C)CCCCCOC(=O)c1ccccc1C(=O)OCCCCCC(C)C	inactive	inactive	inactive	inactive	inactive	–	inactive	inactive	inactive	inactive
CCCCCCCCCCCCCN1CC(C)OC(C)C1 (configuration not stated)	inactive	inactive	inactive	inactive	inactive	–	inactive	inactive	inactive	inactive
CN(C)[C@@H]1C(=O)C(C(N)=O)=C(O)[C@@]2(O)C(=O)C3=C(O)c4c(O)ccc(Cl)c4[C@@](C)(O)[C@H]3C[C@@H]12	inactive	inactive	inactive	inactive	inactive	inactive	inactive	inactive	inactive	inactive
[CH3][Hg][Cl]	30.5 µM (active)	4.84 µM (active)	24.3 µM (active)	27.2 µM (active)	27.2 µM (active)	19.3 µM (active)	inactive	inactive	inactive	inactive
CC(C)[C@H](C(=O)O[C@H](C#N)c1cccc(Oc2ccccc2)c1)c1ccc(Cl)cc1	inactive	inactive	inactive	inactive	–	30.6 µM (active)	inactive	inactive	inactive	inactive
O=C(CCl)C(Cl)Cl	13.8 µM (active)	inactive	inactive	55 µM (active)	49 µM (active)	61.7 µM (active)	inactive	inactive	inactive	inactive
Cc1cc(C(C)(C)c2cc(C)c(O)c(C)c2)cc(C)c1O	29.6 µM (active)	inactive	59.1 µM (active)	inactive	29.6 µM (active)	18.7 µM (active)	inactive	inactive	inactive	inactive
Cn1cc(C2=C(c3cn(C4CCN(Cc5ccccn5)CC4)c4ccccc34)C(=O)NC2=O)c2ccccc21	7.5 µM (active)	inactive	inactive	inactive	inactive	inactive	inactive	inactive	inactive	inactive
CCN(CC)c1c([N+](=O)[O-])cc(C(F)(F)F)c(N)c1[N+](=O)[O-]	inactive	inactive	inactive	inactive	–	24.3 µM (active)	inactive	inactive	inactive	inactive
CN(C)CCc1c[nH]c2cccc(O)c12	inactive	inactive	inactive	inactive	inactive	inactive	inactive	inactive	inactive	inactive
Nc1ccccc1C(=O)Oc1ccc2ccccc2c1	inactive	5.45 µM (active)	inactive	inactive	–	61.1 µM (active)	–	inactive	inactive	inactive
O=CC(Br)(Br)Br	13.6 µM (active)	9.66 µM (active)	inactive	30.5 µM (active)	–	30.5 µM (active)	inactive	inactive	inactive	inactive
CC(=O)O[C@H]1CC[C@@]2(C)C(=CC[C@@H]3[C@@H]2CC[C@]2(C)C(=O)CC[C@@H]32)C1	inactive	inactive	inactive	inactive	inactive	inactive and 54.5 µM (active)	inactive	inactive	inactive	inactive
CC(c1ccc(O)cc1)c1ccc(O)cc1	inactive	inactive	inactive	inactive	inactive	25.6 µM (active)	inactive	inactive	inactive	inactive
NNC(=O)c1ccccc1	inactive	inactive	inactive	inactive	inactive	–	inactive	inactive	inactive	inactive
CCOC(=O)CC(=O)CCl	68.6 µM (active)	–	–	–	inactive	–	inactive	inactive	inactive	inactive
O=C1c2ccccc2C(=O)C1C(=O)C(c1ccccc1)c1ccc(Cl)cc1 (configuration not stated)	–	inactive	24.3 µM (active)	3.06 µM (active)	61.1 µM (active)	0.386 µM (active)	inactive	inactive	inactive	inactive
CSCCCN=C=S	54.5 µM (active)	–	–	54.5 µM (active)	inactive	–	inactive	inactive	inactive	inactive
